Source: PubChem BioAssay AID602376 (Johns Hopkins Ion Channel Center, 2012)
Potency and affinity values are given separately. Inconclusive results are not listed. Where a call stands in place of a potency, no number is given. Active and inactive are the calls of the source.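 Rule for the calls: active = raises choline transporter activity at one or more tested doses and gives a fitted dose-response curve; inconclusive = no clear call, values can overlap the other calls; inactive = no choline transporter activation at any dose, or no curve.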

Molecular target: High affinity choline transporter 1 (Homo sapiens) (UniProt Q9GZV3)
Sequence (Q9GZV3 whole entry, looked up): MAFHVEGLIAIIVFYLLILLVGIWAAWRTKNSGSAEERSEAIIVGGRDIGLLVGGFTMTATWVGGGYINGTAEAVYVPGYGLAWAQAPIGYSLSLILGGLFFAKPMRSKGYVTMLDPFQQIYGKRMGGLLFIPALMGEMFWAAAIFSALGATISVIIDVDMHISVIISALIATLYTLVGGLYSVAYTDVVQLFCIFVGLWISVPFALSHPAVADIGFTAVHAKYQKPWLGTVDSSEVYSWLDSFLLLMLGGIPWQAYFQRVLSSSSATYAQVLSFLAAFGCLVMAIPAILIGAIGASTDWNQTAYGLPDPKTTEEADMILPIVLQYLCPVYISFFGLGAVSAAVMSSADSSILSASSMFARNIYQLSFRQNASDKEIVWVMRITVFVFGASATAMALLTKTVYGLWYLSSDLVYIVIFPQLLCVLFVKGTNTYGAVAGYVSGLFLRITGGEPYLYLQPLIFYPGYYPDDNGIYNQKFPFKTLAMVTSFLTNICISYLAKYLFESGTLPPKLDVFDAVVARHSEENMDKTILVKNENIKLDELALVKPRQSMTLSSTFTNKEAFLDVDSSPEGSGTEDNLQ
Experiment: CHT activators, dose response, cell-based, 10-point CRC, membrane potential dye (AID 602376)
Details: HEK293-CHT, choline-induced membrane potential dye, cells express CHT LV-AA mutant; series mostly up to 67 µM

| Compound | outcome |
| --- | --- |
| CCCCCn1c(=O)c(C(=O)NCc2ccncc2)c(O)c2ccccc21 | inactive |
| COc1ccc(C2NCc3ccc4c(c3-n3cccc32)OCO4)cc1O (stereo not drawn) | inactive |
| CCCOC(=O)c1ccc(-[n+]2c(-c3ccccc3)cc(-c3ccccc3)cc2-c2ccccc2)cc1 | inactive |
